Results from PubChem BioAssay.
Inconclusive results are not listed. Calls of active or inactive are those of the source. Unless noted, cut-off not given; nearly all actives show AC50 up to about 26 µM.

What was measured:
[1] = viability loss in pontine glioma line – cell-based, SU-DIPG-XVII, MIPE5.0, CellTiter-Glo, qHTS, dose response (AID 1347060); settings: CellTiter-Glo ATP luminescence;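 on AC50: cells exposed to compound for 48 hours before viability readout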
[2] = viability loss in pontine glioma line – cell-based, SU-DIPG-XIII, MIPE5.0, CellTiter-Glo, qHTS, dose response (AID 1347064; cut-off not given, nearly all actives have AC50 up to about 23 µM;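 on AC50: cells exposed to compound for 48 hours before the viability read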); settings: CellTiter-Glo ATP luminescence
[3] = viability loss in pontine glioma line – cell-based, SU-DIPG-XXV, MIPE5.0, CellTiter-Glo, qHTS, dose response (AID 1347065); settings: CellTiter-Glo ATP luminescence;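 further: cells exposed to compound for 48 hours before ATP readout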
[4] = JHH-DIPG-1 glioma cell viability, MIPE5.0 library, CellTiter-Glo luminescence, qHTS (AID 1347067); settings: JHH-DIPG-1 glioma viability, CellTiter-Glo ATP luminescence;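 further: cells exposed to compound for 48 hours before readout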
[5] = growth inhibition of DIPG cells – cell-based, MIPE5.0 library, qHTS (AID 1347068; cut-off not given, nearly all actives have IC50 up to about 30 µM;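 on IC50: cells exposed to compound for 48 hours before viability readout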); settings: SU-DIPG-XXV viability

CCn1c(=O)c(-c2ccc(-c3cncs3)cc2Cl)cc2cnc(Nc3ccc(N4CCN(C)CC4)cc3)nc21
active: AC50 [1] 3.32 µM | AC50 [2] 8.33 µM | AC50 [3] 2.95 µM | AC50 [4] 5.25 µM | IC50 [5] 10.5 µM

O=C(NOCCO)c1cc(CN2OCCCC2=O)c(F)c(F)c1Nc1ccc(I)cc1F
active: AC50 [1] 0.332 µM | AC50 [2] 0.148 µM | AC50 [3] 0.417 µM | AC50 [4] 0.148 µM

CC[C@@H](C)Nc1cc(C(=O)NC2CC3CC[C@@H](C2)N3c2ccc(C(=O)C3CC3)cn2)c(C)cc1C(N)=O (stereo partly drawn)
active: AC50 [1] 0.118 µM | AC50 [2] 0.166 µM | AC50 [3] 0.0934 µM | AC50 [4] 0.148 µM

COCCNCc1ccc(-c2cc3nccc(Oc4ccc(NC(=O)C5(C(=O)Nc6ccc(F)cc6)CC5)cc4F)c3s2)nc1
active: AC50 [1] 7.42 µM | AC50 [2] 5.25 µM | AC50 [3] 4.68 µM | AC50 [4] 8.33 µM

CCCc1cc(C(=O)N[C@H](Cc2ccc(-c3cccc(OC(F)(F)F)c3)nc2)C(=O)N[C@@H]2CCNC2)sc1C
active: AC50 [1] 23.5 µM | AC50 [2] 16.6 µM | AC50 [3] 20.9 µM | AC50 [4] 10.5 µM

CN(C)C1CCN(C(=O)c2ccc(NC(=O)Nc3ccc(-c4nc(N5CCOCC5)nc(N5CCOCC5)n4)cc3)cc2)CC1
active: AC50 [1] 0.332 µM | AC50 [2] 0.833 µM | AC50 [3] 0.295 µM | AC50 [4] 0.417 µM | IC50 [5] 0.742 µM

CCCCN(CCCC)C(=O)CN1C[C@H](c2ccc3c(c2)OCO3)[C@@H](C(=O)O)[C@@H]1c1ccc(OC)cc1
inactive: outcome [1] | outcome [2] | outcome [3] | outcome [4]

CNC(=O)c1ccccc1Nc1nc(Nc2ccc3c(c2OC)CCC[C@@H](N2CCN(CCO)CC2)C3)ncc1Cl
active: AC50 [1] 2.35 µM | AC50 [2] 1.48 µM | AC50 [3] 0.833 µM | AC50 [4] 5.9 µM | IC50 [5] 11.8 µM

CCOC(=N)c1nc2ccc3ncnc(Nc4cc(F)c(F)cc4Cl)c3c2s1
active: AC50 [1] 16.6 µM | AC50 [2] 16.6 µM | AC50 [3] 11.8 µM | AC50 [4] 14.8 µM

CC[C@@H](C)Nc1cc(C(=O)NC2CC3CCC(C2)N3c2ccc(C(=O)C3CC3)cn2)c(C)cc1C(N)=O (stereo partly drawn)
active: AC50 [1] 0.148 µM | AC50 [2] 0.209 µM | AC50 [3] 0.186 µM | AC50 [4] 0.209 µM

NC(=O)c1ccc2nc(-c3ccc(C4(N)CCC4)cc3)c(-c3ccccc3)n2n1
inactive: outcome [5]
active: AC50 [1] 13.2 µM | AC50 [2] 6.61 µM | AC50 [3] 7.42 µM | AC50 [4] 7.42 µM

C=C1C[C@H]2C=Nc3cc(OCCCOc4cc5c(cc4OC)C(=O)N4CC(=C)C[C@H]4C=N5)c(OC)cc3C(=O)N2C1
active: AC50 [1] 0.00186 µM | AC50 [2] 0.0209 µM | AC50 [3] 0.0166 µM | AC50 [4] 0.00372 µM | IC50 [5] 0.0742 µM

Nc1cc(C(F)(F)F)c(-c2nc(N3CCOCC3)nc(N3CCOCC3)n2)cn1
active: AC50 [1] 2.35 µM | AC50 [2] 3.72 µM | AC50 [3] 0.742 µM | AC50 [4] 2.35 µM | IC50 [5] 1.86 µM

O=C(NCC(=O)N1CCCC1)Nc1ccc2cnccc2c1
inactive: outcome [1] | outcome [2] | outcome [3] | outcome [4] | outcome [5]

COCCOc1cnc2ccn([C@H](C)c3nnc4c(F)cc(-c5cnn(C)c5)cn34)c(=O)c2c1
inactive: outcome [1] | outcome [2] | outcome [3] | outcome [4] | outcome [5]

CC(C)c1cc(CNc2nc(Nc3cc(C4CC4)[nH]n3)cc(N3CCN(C)CC3)n2)on1
active: AC50 [1] 0.186 µM | AC50 [2] 0.166 µM | AC50 [3] 0.0833 µM | AC50 [4] 0.468 µM | IC50 [5] 0.525 µM

C=CC(=O)Nc1cc(N2CCN(CC)CC2)ccc1Nc1cc(N(C)C(=O)Nc2c(Cl)c(OC)cc(OC)c2Cl)ncn1
active: AC50 [1] 14.8 µM | AC50 [2] 14.8 µM | AC50 [3] 18.6 µM | AC50 [4] 20.9 µM
inactive: outcome [5]

Cc1ccc(S(=O)(=O)Nc2cc(-c3ccc(C#N)s3)ccc2C)cc1
active: AC50 [1] 0.0468 µM | AC50 [2] 0.0525 µM | AC50 [3] 0.0332 µM | AC50 [4] 0.059 µM | IC50 [5] 0.0661 µM

C=CC(=O)N1CCC(Oc2cc3c(Nc4ccc(Cl)c(Cl)c4F)ncnc3cc2OC)CC1
active: AC50 [1] 6.61 µM | AC50 [2] 5.25 µM | AC50 [3] 3.32 µM | AC50 [4] 5.25 µM | IC50 [5] 16.6 µM

CN(C)C/C=C/C(=O)Nc1cccc(C(=O)Nc2cccc(Nc3ncc(Cl)c(-c4c[nH]c5ccccc45)n3)c2)c1
active: AC50 [1] 0.417 µM | AC50 [2] 0.332 µM | AC50 [3] 0.263 µM | AC50 [4] 0.468 µM | IC50 [5] 0.417 µM

COc1ccccc1C(=O)Nc1cc2c(cc1N1CCNC[C@H]1C)n(C)c(=O)n2C
inactive: outcome [1] | outcome [2] | outcome [3] | outcome [4] | outcome [5]

O=C1NC(=O)C(c2cnc3ccccn23)=C1c1cn2c3c(cc(F)cc13)CN(C(=O)N1CCCCC1)CC2
active: AC50 [1] 1.86 µM | AC50 [2] 16.6 µM | AC50 [3] 18.6 µM | AC50 [4] 20.9 µM | IC50 [5] 20.9 µM

NC(=O)c1ccccc1Nc1ccnc(Nc2cccc(O)c2)n1
active: AC50 [1] 2.63 µM | AC50 [2] 5.25 µM | AC50 [3] 1.32 µM | AC50 [4] 18.6 µM | IC50 [5] 4.68 µM

O=C([C@@H](Cc1cccc(C(F)(F)F)c1)NS(=O)(=O)c1cc(F)c2c(c1)CCNC2)N1CCCC1
inactive: outcome [1] | outcome [2] | outcome [3] | outcome [4] | outcome [5]
